According to the supplement of paper PMC10849652:
About 8,800 targets were measured; listed, in parts, are those with a hit and a random draw of the rest. About 0.5% of all pairs of compound and target were hits.

What was measured:
Assay in all cases: log2 fold change, soluble protein after heating vs DMSO (PISA); higher = thermal stabilisation; K562 lysate, 10 uM; active = over 0.2 and 3.5 SD of the protein, either way, in both replicates (recomputed)
vemurafenib = compound: CCCS(=O)(=O)Nc1ccc(F)c(C(=O)c2c[nH]c3ncc(-c4ccc(Cl)cc4)cc23)c1F [vemurafenib]
In short: (§1)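 Dounce homogenisation of K562 pellets in PBS pH 7.4 with 1 mM MgCl2 produced a crude extract, used at 1 mg/mL protein. Exposure to 10 μM compound lasted 30 min, and aliquots were then heated for 3 min across 48°C-58°C, pooled and brought to 0.5% NP-40 at 4°C. The supernatant after 21,000xg for 90 min was quantified by TMTpro 16plex LC-MS/MS with channel sums equalised. Duplicate values are given as log-two fold change in thermal stability relative to solvent controls.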

[1] = compound: CCCS(=O)(=O)Nc1ccc(F)c(C(=O)c2c[nH]c3ncc(Cl)cc23)c1F
In short: as §1

barasertib = compound: CCN(CCCOc1ccc2c(Nc3cc(CC(=O)Nc4cccc(F)c4)[nH]n3)ncnc2c1)CCOP(=O)(O)O [barasertib]
In short: as §1

[2] = compound: CC[C@@H]1C(=O)N(C)c2cnc(Nc3ccc(C(=O)NC4CCN(C)CC4)cc3OC)nc2N1C1CCCC1
In short: as §1

volasertib = compound: CC[C@@H]1C(=O)N(C)c2cnc(Nc3ccc(C(=O)N[C@H]4CC[C@H](N5CCN(CC6CC6)CC5)CC4)cc3OC)nc2N1C(C)C [volasertib]
In short: as §1

[3] = compound: CCn1c(C(=O)N(C2CC2)C2CC2)cc2c3c(ncn3C)c(Nc3cc(C)n(C)n3)nc21
In short: as §1

[4] = compound: CCn1cc(-c2ccnc3[nH]c(-c4cccc(CN(C)C)c4)cc23)c(-c2ccc(NC(=O)N(C)C)cc2)n1
In short: as §1

[5] = compound: CN1CCC(CNc2ccc3ncc(-c4cccc(OC(F)(F)F)c4)n3n2)CC1
In short: as §1

alvocidib = compound: CN1CC[C@H](c2c(O)cc(O)c3c(=O)cc(-c4ccccc4Cl)oc23)[C@H](O)C1 [alvocidib]
In short: as §1

Tubastatin A = compound: CN1CCc2c(c3ccccc3n2Cc2ccc(C(=O)NO)cc2)C1 [Tubastatin A]
In short: as §1

[6] = compound: CNC(=O)C1=CC=CC=C1NC2=NC(=NC=C2Cl)NC3=C(C=C(C=C3)N4CCOCC4)OC
In short: as §1

defactinib = compound: CNC(=O)c1ccc(Nc2ncc(C(F)(F)F)c(NCc3nccnc3N(C)S(C)(=O)=O)n2)cc1 [defactinib]
In short: as §1

encorafenib = compound: COC(=O)N[C@@H](C)CNc1nccc(-c2cn(C(C)C)nc2-c2cc(Cl)cc(NS(C)(=O)=O)c2F)n1 [encorafenib]
In short: as §1

[7] = compound: COC(=O)[C@H](CCSC)NC(=O)C1=C(C=C(C=C1)NC[C@H](CS)N)C2=CC=CC=C2
In short: as §1

alisertib = compound: COc1cc(Nc2ncc3c(n2)-c2ccc(Cl)cc2C(c2c(F)cccc2OC)=NC3)ccc1C(=O)O [alisertib]
In short: as §1

[8] = compound: COc1cc2nc(-c3cc(F)ccc3O)nc(N[C@@H]3CNC[C@H]3C(C)(C)O)c2cc1OC
In short: as §1

gefitinib = compound: COc1cc2ncnc(Nc3ccc(F)c(Cl)c3)c2cc1OCCCN1CCOCC1 [gefitinib]
In short: as §1

saracatinib = compound: CN1CCN(CCOc2cc(OC3CCOCC3)c3c(Nc4c(Cl)ccc5c4OCO5)ncnc3c2)CC1 [saracatinib]
In short: as §1

sotrastaurin = compound: CN1CCN(c2nc(C3=C(c4c[nH]c5ccccc45)C(=O)NC3=O)c3ccccc3n2)CC1 [sotrastaurin]
In short: as §1

[9] = compound: CNc1nc(-c2ccc3c(N)n[nH]c3c2)cc(N2C[C@@H](C(=O)NC3CCCCC3)CC[C@H]2C)n1
In short: as §1

Measured: log2 fold change

BTRC (UniProt Q9Y297)
inactive: vemurafenib -0.002 | [1] 0.023 | barasertib 0.052 | [2] 0.076 | volasertib -0.041 | [3] -0.088 | [4] 0.073 | [5] 0.067 | alvocidib -0.05 | Tubastatin A -0.019 | [6] -0.049 | defactinib -0.018 | encorafenib 0.035 | [7] 0.172 | alisertib -0.022 | [8] 0.096 | gefitinib -0.058

CEP152 (UniProt O94986)
UniProt O94986, sequence (O94986 whole entry, looked up): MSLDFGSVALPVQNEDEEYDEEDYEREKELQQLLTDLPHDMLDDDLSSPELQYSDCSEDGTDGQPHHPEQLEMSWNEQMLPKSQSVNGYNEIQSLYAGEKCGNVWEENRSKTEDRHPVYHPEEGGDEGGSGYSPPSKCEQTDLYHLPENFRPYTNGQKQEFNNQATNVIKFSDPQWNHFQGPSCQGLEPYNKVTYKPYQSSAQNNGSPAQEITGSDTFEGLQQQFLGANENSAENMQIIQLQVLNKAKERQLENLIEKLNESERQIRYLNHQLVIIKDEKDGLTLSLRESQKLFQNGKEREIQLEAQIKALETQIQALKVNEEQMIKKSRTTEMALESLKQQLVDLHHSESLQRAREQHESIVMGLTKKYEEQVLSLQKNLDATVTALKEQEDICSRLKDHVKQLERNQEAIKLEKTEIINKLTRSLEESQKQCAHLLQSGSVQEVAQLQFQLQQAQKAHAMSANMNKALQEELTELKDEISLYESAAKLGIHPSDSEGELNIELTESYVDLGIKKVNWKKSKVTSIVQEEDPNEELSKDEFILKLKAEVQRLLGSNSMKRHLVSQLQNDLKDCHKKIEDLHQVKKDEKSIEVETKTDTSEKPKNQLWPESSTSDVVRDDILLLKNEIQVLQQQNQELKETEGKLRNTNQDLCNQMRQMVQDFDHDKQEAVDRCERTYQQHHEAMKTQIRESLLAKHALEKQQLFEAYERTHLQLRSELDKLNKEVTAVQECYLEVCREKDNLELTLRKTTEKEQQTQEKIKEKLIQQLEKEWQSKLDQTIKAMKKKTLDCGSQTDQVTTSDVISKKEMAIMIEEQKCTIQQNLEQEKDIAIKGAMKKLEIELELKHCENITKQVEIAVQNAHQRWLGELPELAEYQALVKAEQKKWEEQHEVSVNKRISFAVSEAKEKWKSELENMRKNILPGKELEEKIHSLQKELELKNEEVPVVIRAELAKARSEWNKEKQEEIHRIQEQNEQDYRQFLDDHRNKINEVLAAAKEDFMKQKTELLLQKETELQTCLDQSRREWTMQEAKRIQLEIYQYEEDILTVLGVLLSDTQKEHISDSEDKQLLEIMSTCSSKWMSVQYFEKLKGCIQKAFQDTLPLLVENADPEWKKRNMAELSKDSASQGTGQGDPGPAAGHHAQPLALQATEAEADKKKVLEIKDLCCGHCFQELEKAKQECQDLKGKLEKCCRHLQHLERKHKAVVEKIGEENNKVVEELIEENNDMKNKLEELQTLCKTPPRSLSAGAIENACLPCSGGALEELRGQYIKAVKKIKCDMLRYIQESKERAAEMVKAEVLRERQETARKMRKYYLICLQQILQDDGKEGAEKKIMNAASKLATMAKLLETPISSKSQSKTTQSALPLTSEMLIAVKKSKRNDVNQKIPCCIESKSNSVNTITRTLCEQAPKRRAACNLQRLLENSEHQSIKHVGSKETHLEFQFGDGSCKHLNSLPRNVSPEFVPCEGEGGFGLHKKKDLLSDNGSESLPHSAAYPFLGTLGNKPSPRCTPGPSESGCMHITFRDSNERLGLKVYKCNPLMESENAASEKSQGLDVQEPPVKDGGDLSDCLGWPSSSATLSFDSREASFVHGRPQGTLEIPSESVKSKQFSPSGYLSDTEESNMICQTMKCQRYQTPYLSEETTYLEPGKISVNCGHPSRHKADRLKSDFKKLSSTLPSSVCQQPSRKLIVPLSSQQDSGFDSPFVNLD
inactive: vemurafenib 0.031 | barasertib 0.106 | [2] 0.25 | [3] 0.008 | [4] -0.009 | [5] 0.272 | saracatinib 0.051 | sotrastaurin -0.039 | alvocidib -0.077 | Tubastatin A -0.061 | [6] 0.019 | defactinib 0.019 | [9] 0.182 | encorafenib -0.064 | [7] 0.04 | alisertib -0.007 | gefitinib 0.008

CD80 (UniProt P33681)
inactive: vemurafenib 0.115 | [1] -0.113 | [2] 0.063 | volasertib -0.001 | [3] -0.011 | [4] 0.239 | [5] -0.177 | saracatinib -0.069 | sotrastaurin 0.032 | alvocidib 0.071 | Tubastatin A 0 | [6] 0.014 | defactinib -0.085 | [9] 0.11 | encorafenib 0.016 | [7] -0.082 | alisertib -0.345 | [8] -0.011 | gefitinib -0.001

CEP41 (UniProt Q9BYV8)
inactive: vemurafenib -0.022 | [1] 0.108 | barasertib 0.03 | [2] 0.018 | volasertib -0.023 | [4] 0.02 | [5] -0.009 | saracatinib -0.032 | sotrastaurin 0.03 | alvocidib 0.042 | [6] 0.083 | defactinib 0.015 | [9] 0.073 | encorafenib 0.001 | [7] -0.139 | alisertib 0.029 | [8] -0.059 | gefitinib 0.011

CAMK1 (UniProt Q14012)
UniProt Q14012, sequence (Q14012 whole entry, looked up): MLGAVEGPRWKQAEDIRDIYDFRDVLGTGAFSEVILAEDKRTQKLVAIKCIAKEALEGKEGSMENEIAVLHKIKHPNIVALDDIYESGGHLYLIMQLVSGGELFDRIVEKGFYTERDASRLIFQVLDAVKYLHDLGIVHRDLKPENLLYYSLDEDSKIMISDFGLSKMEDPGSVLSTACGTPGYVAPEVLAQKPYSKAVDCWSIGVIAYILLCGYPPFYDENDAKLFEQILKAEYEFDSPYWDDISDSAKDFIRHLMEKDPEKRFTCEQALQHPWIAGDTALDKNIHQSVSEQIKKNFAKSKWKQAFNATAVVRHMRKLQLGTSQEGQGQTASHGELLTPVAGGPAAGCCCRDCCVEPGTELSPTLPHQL
inactive: vemurafenib -0.094 | barasertib 0.027 | [2] 0.106 | volasertib -0.018 | [3] -0.06 | [4] -0.095 | [5] 0.272 | saracatinib -0.061 | sotrastaurin -0.016 | alvocidib -0.074 | Tubastatin A 0 | [6] 0.067 | defactinib 0.04 | [9] -0.036 | encorafenib -0.054 | [7] -0.032 | alisertib 0.016 | [8] 0.029 | gefitinib -0.01

CANX (UniProt D6RHJ3)
inactive: vemurafenib -0.033 | [1] -0.04 | volasertib 0.017 | defactinib 0.174 | alisertib 0.068 | [8] 0.07 | gefitinib -0.242

CDK5 (UniProt Q00535)
active: alvocidib 1.07 | defactinib 0.654
inactive: vemurafenib -0.021 | [1] 0.022 | [2] -0.08 | volasertib -0.079 | [3] 0.008 | [4] -0.055 | [5] 0.071 | saracatinib -0.008 | sotrastaurin 0.175 | Tubastatin A -0.058 | [6] 0.211 | [9] -0.032 | encorafenib 0.024 | [7] -0.1 | alisertib -0.032 | [8] 0.03 | gefitinib -0.027

AURKAIP1 (UniProt Q9NWT8)
inactive: vemurafenib 0.043 | [1] -0.124 | barasertib 0.055 | [2] 0.071 | volasertib 0.043 | [3] -0.129 | [4] -0.027 | [5] 0.129 | saracatinib 0.023 | sotrastaurin -0.055 | alvocidib 0.026 | Tubastatin A 0.219 | [6] -0.02 | defactinib 0.083 | [9] 0.072 | encorafenib 0.077 | [7] -0.057 | alisertib 0.067 | [8] 0.098 | gefitinib -0.032

C1orf131 isoform 5 (UniProt Q8NDD1)
inactive: vemurafenib 0.034 | [1] 0.026 | [2] 0.148 | volasertib -0.029 | [3] -0.042 | [4] -0.242 | [5] 0.095 | saracatinib -0.009 | sotrastaurin 0.017 | alvocidib -0.118 | Tubastatin A -0.036 | [6] 0.03 | defactinib 0.013 | [9] 0.148 | encorafenib 0.127 | [7] 0.02 | alisertib 0.148 | [8] -0.038 | gefitinib 0.111

BLM (UniProt P54132)
inactive: vemurafenib 0.007 | [1] 0.013 | barasertib -0.071 | [2] -0.063 | volasertib -0.029 | [3] 0.054 | [4] 0.247 | [5] -0.14 | saracatinib -0.014 | sotrastaurin -0.01 | alvocidib 0.082 | Tubastatin A -0.07 | [6] 0.071 | defactinib 0.031 | [9] 0.001 | encorafenib 0.043 | [7] 0.018 | alisertib -0.025 | [8] -0.006 | gefitinib -0.054

C16orf70 (UniProt Q9BSU1)
inactive: vemurafenib 0.053 | [1] 0.086 | barasertib -0.016 | [2] 0 | volasertib -0.038 | [3] 0.018 | saracatinib -0.037 | sotrastaurin 0.031 | Tubastatin A 0.075 | [6] 0.082 | defactinib 0.216 | [9] -0.005 | encorafenib 0.04 | [7] -0.135 | [8] 0.076

CEBPZOS (UniProt A8MTT3)
UniProt A8MTT3, sequence (A8MTT3 whole entry, looked up): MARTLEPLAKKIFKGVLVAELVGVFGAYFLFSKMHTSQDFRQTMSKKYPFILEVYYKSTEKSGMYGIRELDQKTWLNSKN
inactive: vemurafenib 0.031 | [1] -0.026 | [2] -0.048 | volasertib -0.007 | [3] 0.024 | [4] -0.176 | [5] 0.041 | saracatinib 0.03 | sotrastaurin -0.005 | alvocidib -0.063 | Tubastatin A -0.124 | [6] 0.015 | defactinib 0.075 | [9] -0.055 | encorafenib 0.064 | [7] 0.046 | alisertib -0.064 | [8] -0.099 | gefitinib 0.006

CCDC85B (UniProt Q15834)
UniProt Q15834, sequence (Q15834 whole entry, looked up): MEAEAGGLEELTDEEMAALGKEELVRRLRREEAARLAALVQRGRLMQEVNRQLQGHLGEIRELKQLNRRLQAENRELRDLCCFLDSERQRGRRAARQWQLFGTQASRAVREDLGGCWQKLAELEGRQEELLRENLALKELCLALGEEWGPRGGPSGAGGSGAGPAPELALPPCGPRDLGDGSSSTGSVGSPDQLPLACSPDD
inactive: vemurafenib -0.317 | [1] 0.04 | barasertib -0.047 | [2] 0.086 | volasertib 0.345 | [3] 0.007 | [4] 0.126 | [5] -0.01 | saracatinib 0.163 | sotrastaurin -0.035 | alvocidib 0.016 | Tubastatin A 0.016 | [6] 0.217 | defactinib 0.183 | [9] -0.08 | encorafenib 0.255 | [7] -0.481
active: [8] -0.508

CARD11 (UniProt Q9BXL7)
UniProt Q9BXL7, sequence (Q9BXL7 whole entry, looked up): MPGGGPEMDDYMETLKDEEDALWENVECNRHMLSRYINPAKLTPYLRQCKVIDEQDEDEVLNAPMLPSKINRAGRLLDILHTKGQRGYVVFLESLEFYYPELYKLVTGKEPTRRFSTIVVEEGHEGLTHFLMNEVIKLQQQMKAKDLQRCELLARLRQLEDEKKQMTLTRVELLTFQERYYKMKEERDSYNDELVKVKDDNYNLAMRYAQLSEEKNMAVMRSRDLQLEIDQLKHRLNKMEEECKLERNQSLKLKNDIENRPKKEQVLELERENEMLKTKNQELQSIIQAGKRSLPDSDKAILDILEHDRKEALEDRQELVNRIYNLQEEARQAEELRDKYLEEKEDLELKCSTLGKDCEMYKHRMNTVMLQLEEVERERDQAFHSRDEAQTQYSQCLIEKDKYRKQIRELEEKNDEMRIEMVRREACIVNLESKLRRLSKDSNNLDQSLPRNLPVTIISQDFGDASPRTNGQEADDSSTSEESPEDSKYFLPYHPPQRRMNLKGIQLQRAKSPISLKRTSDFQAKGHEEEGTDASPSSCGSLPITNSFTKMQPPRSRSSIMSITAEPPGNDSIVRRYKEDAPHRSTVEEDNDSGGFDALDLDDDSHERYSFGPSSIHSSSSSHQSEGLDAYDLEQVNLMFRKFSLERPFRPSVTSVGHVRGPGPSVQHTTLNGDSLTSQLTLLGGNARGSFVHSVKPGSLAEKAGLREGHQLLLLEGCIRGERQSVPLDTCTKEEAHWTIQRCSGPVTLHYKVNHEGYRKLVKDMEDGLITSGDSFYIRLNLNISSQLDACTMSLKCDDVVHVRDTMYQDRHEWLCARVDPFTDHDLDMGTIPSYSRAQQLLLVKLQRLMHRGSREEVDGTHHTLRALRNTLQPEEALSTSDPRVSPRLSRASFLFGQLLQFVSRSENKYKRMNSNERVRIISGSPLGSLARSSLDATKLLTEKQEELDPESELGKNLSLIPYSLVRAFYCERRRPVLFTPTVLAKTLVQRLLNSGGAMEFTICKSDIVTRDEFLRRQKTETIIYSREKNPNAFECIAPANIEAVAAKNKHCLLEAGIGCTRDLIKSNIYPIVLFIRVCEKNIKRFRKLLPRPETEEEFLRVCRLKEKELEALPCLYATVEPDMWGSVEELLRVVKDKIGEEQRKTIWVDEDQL
inactive: vemurafenib 0.088 | [1] 0.012 | barasertib -0.075 | [2] -0.087 | volasertib -0.071 | [3] 0.082 | [4] -0.024 | [5] -0.014 | saracatinib 0.063 | sotrastaurin 0.002 | alvocidib 0.073 | Tubastatin A -0.023 | [6] 0.022 | defactinib -0.005 | [9] -0.029 | encorafenib -0.021 | [7] 0.072 | alisertib -0.028 | [8] 0.025 | gefitinib 0.014

BUB1B isoform 3 (UniProt O60566)
inactive: vemurafenib 0.024 | [1] 0.024 | barasertib 0.03 | [2] -0.012 | volasertib -0.014 | [3] 0.01 | [4] 0.13 | [5] -0.05 | saracatinib -0.006 | sotrastaurin 0.009 | alvocidib -0.032 | Tubastatin A -0.122 | [6] 0.018 | defactinib -0.012 | [9] 0.018 | encorafenib 0.033 | [7] 0.018 | alisertib 0.002 | [8] 0.011 | gefitinib -0.005

CDKL5 (UniProt O76039)
UniProt O76039, sequence (O76039 whole entry, looked up): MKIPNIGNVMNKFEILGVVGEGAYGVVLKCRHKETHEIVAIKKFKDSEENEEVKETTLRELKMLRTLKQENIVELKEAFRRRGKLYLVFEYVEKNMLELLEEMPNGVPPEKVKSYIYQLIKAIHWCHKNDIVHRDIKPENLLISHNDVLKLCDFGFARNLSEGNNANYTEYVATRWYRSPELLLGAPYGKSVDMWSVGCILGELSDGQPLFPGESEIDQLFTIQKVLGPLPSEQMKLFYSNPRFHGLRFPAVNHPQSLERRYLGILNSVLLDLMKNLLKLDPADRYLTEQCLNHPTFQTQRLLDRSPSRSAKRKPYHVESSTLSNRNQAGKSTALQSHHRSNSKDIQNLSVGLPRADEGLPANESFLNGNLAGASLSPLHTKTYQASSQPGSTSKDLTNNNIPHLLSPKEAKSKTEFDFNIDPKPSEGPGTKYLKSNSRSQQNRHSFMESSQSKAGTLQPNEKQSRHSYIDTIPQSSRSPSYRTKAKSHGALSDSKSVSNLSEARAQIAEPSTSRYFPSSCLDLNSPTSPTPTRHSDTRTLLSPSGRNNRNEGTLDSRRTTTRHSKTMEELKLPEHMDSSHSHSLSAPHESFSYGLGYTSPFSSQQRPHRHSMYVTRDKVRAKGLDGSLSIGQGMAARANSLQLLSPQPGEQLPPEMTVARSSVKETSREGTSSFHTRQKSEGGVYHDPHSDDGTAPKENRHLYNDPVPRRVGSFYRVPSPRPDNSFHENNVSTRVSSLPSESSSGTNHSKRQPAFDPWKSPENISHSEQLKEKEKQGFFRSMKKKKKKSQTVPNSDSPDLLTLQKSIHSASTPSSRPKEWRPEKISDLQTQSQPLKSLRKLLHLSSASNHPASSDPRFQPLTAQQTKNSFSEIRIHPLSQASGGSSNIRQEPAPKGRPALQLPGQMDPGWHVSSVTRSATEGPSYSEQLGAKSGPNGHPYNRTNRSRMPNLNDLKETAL
active: alvocidib 1.14
inactive: vemurafenib -0.131 | [1] 0.041 | [2] -0.149 | volasertib -0.035 | [4] -0.091 | [5] 0.088 | saracatinib -0.122 | sotrastaurin 0.048 | defactinib 0.55 | [9] -0.052 | encorafenib -0.038 | [7] -0.116 | [8] 0.058

AVEN (UniProt Q9NQS1)
UniProt Q9NQS1, sequence (Q9NQS1 whole entry, looked up): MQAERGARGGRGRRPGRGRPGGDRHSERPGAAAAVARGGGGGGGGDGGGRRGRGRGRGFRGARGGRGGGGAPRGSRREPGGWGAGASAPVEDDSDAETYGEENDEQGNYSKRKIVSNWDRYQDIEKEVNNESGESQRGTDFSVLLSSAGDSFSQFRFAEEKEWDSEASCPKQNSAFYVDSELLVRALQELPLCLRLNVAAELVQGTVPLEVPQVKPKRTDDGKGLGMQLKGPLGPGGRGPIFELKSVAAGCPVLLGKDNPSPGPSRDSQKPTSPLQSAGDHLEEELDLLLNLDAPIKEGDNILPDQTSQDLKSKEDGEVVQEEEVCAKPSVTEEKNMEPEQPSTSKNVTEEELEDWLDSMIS
active: [4] -0.651
inactive: vemurafenib 0.177 | barasertib -0.091 | [2] 0.117 | [3] -0.025 | [5] 0.167 | saracatinib 0 | sotrastaurin -0.007 | alvocidib -0.047 | Tubastatin A -0.154 | [6] 0.049 | defactinib -0.097 | [9] 0.082 | encorafenib 0.017 | [7] 0.016 | alisertib 0.061 | gefitinib -0.09

CDKN1B (UniProt P46527)
UniProt P46527, sequence (P46527 whole entry, looked up): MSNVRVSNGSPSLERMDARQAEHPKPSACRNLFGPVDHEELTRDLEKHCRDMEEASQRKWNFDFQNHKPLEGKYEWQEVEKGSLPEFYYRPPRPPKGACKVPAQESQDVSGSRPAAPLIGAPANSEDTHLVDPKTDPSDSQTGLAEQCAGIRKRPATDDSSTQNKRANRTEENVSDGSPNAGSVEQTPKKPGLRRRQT
inactive: vemurafenib -0.12 | [1] 0.004 | barasertib -0.032 | [2] 0.063 | volasertib -0.039 | [3] 0.099 | [4] 0.118 | [5] -0.119 | saracatinib -0.012 | sotrastaurin 0.015 | alvocidib 0.057 | Tubastatin A 0.048 | [6] 0.035 | defactinib 0.067 | [9] -0.045 | encorafenib 0.03 | [7] -0.043 | [8] 0.023
